The whole screen tested about 5,500 compounds, of which about 2,000 (36%) were called active. Roughly 18% stayed inconclusive and do not appear here. The list shows a part of the results. A number with no mark means an inactive call. Rule as the data show it: active = normalized growth mostly below about 0.91 (no sharp cut-off); inconclusive = no clear call, values can overlap the other calls; inactive = mostly above about 0.92.
Assay: chemical genetic growth profiling, strain panel (AID 1159580);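 also: tested at 20 µM; growth read once vehicle control cultures reached saturation at 30 °C; 1 = growth at the plate median or of vehicle wells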
Conditions: S. cerevisiae deletion strains, growth OD
[1] = locus YAR019C, strain CDC15, stronger effect = lower value
[2] = locus YBL105C, strain PKC1, stronger effect = lower value
[3] = locus YBR135W, strain CKS1, stronger effect = lower value
[4] = locus YBR136W, strain MEC1, stronger effect = lower value
[5] = locus YBR160W, strain CDC28, stronger effect = lower value
[6] = locus YDL017W, strain CDC7, stronger effect = lower value
[7] = locus YDL028C, strain MPS1, stronger effect = lower value
[8] = locus YDL101C, strain DUN1, stronger effect = lower value
[9] = locus YDL108W, strain KIN28, stronger effect = lower value
[10] = locus YDL132W, strain cdc53, stronger effect = lower value
[11] = locus YDL214C, strain PRR2, stronger effect = lower value
[12] = locus YDR052C, strain DBF4, stronger effect = lower value
[13] = locus YDR054C, strain cdc34, stronger effect = lower value
[14] = locus YDR226W, strain ADK1, stronger effect = lower value
[15] = locus YDR477W, strain SNF1, stronger effect = lower value
[16] = locus YER123W, strain YCK3, stronger effect = lower value
[17] = locus YER133W, strain GLC7, stronger effect = lower value
[18] = locus YFL009W, strain cdc4, stronger effect = lower value
[19] = locus YFL029C, strain CAK1, stronger effect = lower value
[20] = locus YFR003C, strain YPI1, stronger effect = lower value
[21] = locus YFR019W, strain FAB1, stronger effect = lower value
[22] = locus YFR028C, strain CDC14, stronger effect = lower value
[23] = locus YGR040W, strain KSS1, stronger effect = lower value
[24] = locus YGR052W, strain FMP48, stronger effect = lower value
[25] = locus YGR092W, strain DBF2, stronger effect = lower value
[26] = locus YHR030C, strain SLT2, stronger effect = lower value
[27] = locus YHR079C, strain IRE1, stronger effect = lower value
[28] = locus YHR082C, strain KSP1, stronger effect = lower value
[29] = locus YHR205W, strain SCH9, stronger effect = lower value
[30] = locus YIL147C, strain SLN1, stronger effect = lower value
[31] = locus YJL095W, strain BCK1, stronger effect = lower value
[32] = locus YJL128C, strain PBS2, stronger effect = lower value
[33] = locus YJL157C, strain FAR1, stronger effect = lower value
[34] = locus YJR016C, strain ILV3, stronger effect = lower value
[35] = locus YJR066W, strain TOR1 (second series), stronger effect = lower value
[36] = locus YJR066W, strain TOR1, stronger effect = lower value
[37] = locus YKL048C, strain ELM1, stronger effect = lower value
[38] = locus YKL067W, strain YNK1, stronger effect = lower value
[39] = locus YKL101W, strain HSL1, stronger effect = lower value
[40] = locus YKL193C, strain SDS22, stronger effect = lower value
[41] = locus YKL203C, strain TOR2, stronger effect = lower value
[42] = locus YLR113W, strain HOG1, stronger effect = lower value
[43] = locus YLR133W, strain CKI1, stronger effect = lower value
[44] = locus YLR403W, strain SFP1, stronger effect = lower value
[45] = locus YML070W, strain DAK1, stronger effect = lower value
[46] = locus YMR001C, strain CDC5, stronger effect = lower value
[47] = locus YMR205C, strain PFK2 (second series), stronger effect = lower value
[48] = locus YMR277W, strain FCP1, stronger effect = lower value
[49] = locus YNL006W, strain LST8, stronger effect = lower value
[50] = locus YNL020C, strain ARK1, stronger effect = lower value
[51] = locus YNL161W, strain CBK1, stronger effect = lower value
[52] = locus YNL183C, strain NPR1, stronger effect = lower value
[53] = locus YNL207W, strain RIO2, stronger effect = lower value
[54] = locus YNL222W, strain SSU72, stronger effect = lower value
[55] = locus YNL307C, strain MCK1 (second series), stronger effect = lower value
[56] = locus YOL078W, strain AVO1, stronger effect = lower value
[57] = locus YOL136C, strain PFK27, stronger effect = lower value
[58] = locus YOR061W, strain CKA2, stronger effect = lower value
[59] = locus YOR119C, strain RIO1, stronger effect = lower value
[60] = locus YOR231W, strain MKK1, stronger effect = lower value
[61] = locus YOR329C, strain SCD5, stronger effect = lower value
[62] = locus YPL031C, strain PHO85, stronger effect = lower value
[63] = locus YPL153C, strain RAD53, stronger effect = lower value
[64] = locus YPL204W, strain HRR25, stronger effect = lower value
[65] = locus YPL209C, strain IPL1, stronger effect = lower value
[66] = locus YPL256C, strain CLN2, stronger effect = lower value
[67] = locus YPR025C, strain CCL1, stronger effect = lower value
[68] = locus YPR106W, strain ISR1, stronger effect = lower value
[69] = locus YPR111W, strain DBF20, stronger effect = lower value
[70] = strain NNK1, stronger effect = lower value
[71] = strain TSCII, stronger effect = lower value

Compound: CNC(=O)n1nc(C)c(Cc2csc3ccc(Cl)cc23)c1C
- normalized growth [1]: 0.995
- normalized growth [2]: 0.998
- normalized growth [3]: 0.984
- normalized growth [4]: 0.997
- normalized growth [5]: 0.991
- normalized growth [6]: 0.994
- normalized growth [7]: 0.997
- normalized growth [8]: 1.01
- normalized growth [9]: 0.993
- normalized growth [10]: 1
- normalized growth [11]: 0.943
- normalized growth [12]: 1
- normalized growth [13]: 0.99
- normalized growth [14]: 0.99
- normalized growth [15]: 0.976
- normalized growth [16]: 0.906
- normalized growth [17]: 0.959
- normalized growth [18]: 0.999
- normalized growth [19]: 0.993
- normalized growth [20]: 0.993
- normalized growth [21]: 0.928
- normalized growth [22]: 0.978
- normalized growth [23]: 0.95
- normalized growth [24]: 0.989
- normalized growth [25]: 0.949
- normalized growth [26]: 0.935
- normalized growth [27]: 0.893
- normalized growth [28]: 0.936
- normalized growth [29]: 0.921
- normalized growth [30]: 0.993
- normalized growth [31]: 0.94
- normalized growth [32]: 0.934
- normalized growth [33]: 0.961
- normalized growth [34]: 0.994
- normalized growth [35]: 0.931
- normalized growth [36]: 1.02
- normalized growth [37]: 0.983
- normalized growth [38]: 0.91
- normalized growth [39]: 0.951
- normalized growth [40]: 0.991
- normalized growth [41]: 0.996
- normalized growth [42]: 0.902
- normalized growth [43]: 0.937
- normalized growth [44]: 0.942
- normalized growth [45]: 0.917
- normalized growth [46]: 0.988
- normalized growth [47]: 0.933
- normalized growth [48]: 0.988
- normalized growth [49]: 0.988
- normalized growth [50]: 0.934
- normalized growth [51]: 0.993
- normalized growth [52]: 0.896
- normalized growth [53]: 0.993
- normalized growth [54]: 0.992
- normalized growth [55]: 0.925
- normalized growth [56]: 0.991
- normalized growth [57]: 0.926
- normalized growth [58]: 0.957
- normalized growth [59]: 1.03
- normalized growth [60]: 0.894
- normalized growth [61]: 0.997
- normalized growth [62]: 0.966
- normalized growth [63]: 0.936
- normalized growth [64]: 0.926
- normalized growth [65]: 0.993
- normalized growth [66]: 0.855 (active)
- normalized growth [67]: 0.998
- normalized growth [68]: 0.999
- normalized growth [69]: 0.979
- normalized growth [70]: 0.991
- normalized growth [71]: 0.989

Compound: COc1ccc(C(=O)NCc2csc3ccc(Cl)cc23)cc1OC
- normalized growth [1]: 0.971
- normalized growth [2]: 0.97
- normalized growth [3]: 0.985
- normalized growth [4]: 0.975
- normalized growth [5]: 0.975
- normalized growth [6]: 0.982
- normalized growth [7]: 0.986
- normalized growth [8]: 0.973
- normalized growth [9]: 0.981
- normalized growth [10]: 0.979
- normalized growth [11]: 0.986
- normalized growth [12]: 0.971
- normalized growth [13]: 0.955
- normalized growth [14]: 0.975
- normalized growth [15]: 0.982
- normalized growth [16]: 0.977
- normalized growth [17]: 0.978
- normalized growth [18]: 0.97
- normalized growth [19]: 0.974
- normalized growth [20]: 0.977
- normalized growth [21]: 1
- normalized growth [22]: 0.977
- normalized growth [23]: 0.994
- normalized growth [24]: 1.05
- normalized growth [25]: 0.981
- normalized growth [26]: 1.03
- normalized growth [27]: 1.01
- normalized growth [28]: 1.05
- normalized growth [29]: 0.972
- normalized growth [30]: 0.975
- normalized growth [31]: 1.05
- normalized growth [32]: 0.92
- normalized growth [33]: 0.988
- normalized growth [34]: 0.975
- normalized growth [35]: 1.01
- normalized growth [36]: 1.07
- normalized growth [37]: 0.98
- normalized growth [38]: 0.987
- normalized growth [39]: 0.994
- normalized growth [40]: 0.977
- normalized growth [41]: 1.05
- normalized growth [42]: 0.92
- normalized growth [43]: 0.976
- normalized growth [44]: 0.994
- normalized growth [45]: 0.983
- normalized growth [46]: 0.979
- normalized growth [47]: 0.986
- normalized growth [48]: 0.973
- normalized growth [49]: 0.983
- normalized growth [50]: 0.985
- normalized growth [51]: 0.975
- normalized growth [52]: 0.999
- normalized growth [53]: 0.962
- normalized growth [54]: 0.972
- normalized growth [55]: 0.972
- normalized growth [56]: 0.977
- normalized growth [57]: 0.98
- normalized growth [58]: 1
- normalized growth [59]: 1.05
- normalized growth [60]: 0.983
- normalized growth [61]: 0.975
- normalized growth [62]: 0.994
- normalized growth [63]: 0.995
- normalized growth [64]: 0.974
- normalized growth [65]: 0.972
- normalized growth [66]: 0.947
- normalized growth [67]: 0.976
- normalized growth [68]: 0.966
- normalized growth [69]: 0.954
- normalized growth [70]: 0.97
- normalized growth [71]: 0.984

Compound: NNC(=O)c1csc(Cc2c(Cl)sc3ccc(Cl)cc23)n1
- normalized growth [1]: 0.979
- normalized growth [2]: 0.983
- normalized growth [3]: 1
- normalized growth [4]: 0.993
- normalized growth [5]: 0.996
- normalized growth [6]: 0.985
- normalized growth [7]: 0.996
- normalized growth [8]: 0.985
- normalized growth [9]: 1
- normalized growth [10]: 0.975
- normalized growth [11]: 1.02
- normalized growth [12]: 0.986
- normalized growth [13]: 0.968
- normalized growth [14]: 0.996
- normalized growth [15]: 0.979
- normalized growth [16]: 1.01
- normalized growth [17]: 0.979
- normalized growth [18]: 0.991
- normalized growth [19]: 0.971
- normalized growth [20]: 0.994
- normalized growth [21]: 0.992
- normalized growth [22]: 0.994
- normalized growth [23]: 0.988
- normalized growth [24]: 1.11
- normalized growth [25]: 0.969
- normalized growth [26]: 1
- normalized growth [27]: 0.977
- normalized growth [28]: 1.04
- normalized growth [29]: 1.01
- normalized growth [30]: 0.99
- normalized growth [31]: 0.994
- normalized growth [32]: 0.998
- normalized growth [33]: 0.994
- normalized growth [34]: 0.981
- normalized growth [35]: 0.983
- normalized growth [36]: 1.05
- normalized growth [37]: 1
- normalized growth [38]: 1
- normalized growth [39]: 1.02
- normalized growth [40]: 0.983
- normalized growth [41]: 1.04
- normalized growth [42]: 1.07
- normalized growth [43]: 1
- normalized growth [44]: 0.978
- normalized growth [45]: 1.01
- normalized growth [46]: 0.989
- normalized growth [47]: 1.01
- normalized growth [48]: 0.981
- normalized growth [49]: 0.998
- normalized growth [50]: 0.999
- normalized growth [51]: 0.983
- normalized growth [52]: 1.03
- normalized growth [53]: 0.983
- normalized growth [54]: 0.986
- normalized growth [55]: 1.01
- normalized growth [56]: 0.976
- normalized growth [57]: 1
- normalized growth [58]: 1.01
- normalized growth [59]: 1.07
- normalized growth [60]: 0.986
- normalized growth [61]: 0.99
- normalized growth [62]: 0.984
- normalized growth [63]: 0.974
- normalized growth [64]: 0.971
- normalized growth [65]: 0.984
- normalized growth [66]: 1.03
- normalized growth [67]: 0.995
- normalized growth [68]: 0.998
- normalized growth [69]: 0.992
- normalized growth [70]: 0.984
- normalized growth [71]: 0.982

Reference: PubChem BioAssay AID1159580 (chemical genetic matrix, 2015)
